Among the data in ChEMBL document CHEMBL1961873, “Compounds: GSK PKIS; Assays: Nanosyn kinase panel” (2012) are inhibition values, retold here.

SMILES strings stand for the structures.
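Note: each value is the mean of the inhibition measurements.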

For the experiment, the target named is T1, Tyrosine-protein kinase Tec (Homo sapiens) (UniProt P42680).
T1 sequence (whole entry): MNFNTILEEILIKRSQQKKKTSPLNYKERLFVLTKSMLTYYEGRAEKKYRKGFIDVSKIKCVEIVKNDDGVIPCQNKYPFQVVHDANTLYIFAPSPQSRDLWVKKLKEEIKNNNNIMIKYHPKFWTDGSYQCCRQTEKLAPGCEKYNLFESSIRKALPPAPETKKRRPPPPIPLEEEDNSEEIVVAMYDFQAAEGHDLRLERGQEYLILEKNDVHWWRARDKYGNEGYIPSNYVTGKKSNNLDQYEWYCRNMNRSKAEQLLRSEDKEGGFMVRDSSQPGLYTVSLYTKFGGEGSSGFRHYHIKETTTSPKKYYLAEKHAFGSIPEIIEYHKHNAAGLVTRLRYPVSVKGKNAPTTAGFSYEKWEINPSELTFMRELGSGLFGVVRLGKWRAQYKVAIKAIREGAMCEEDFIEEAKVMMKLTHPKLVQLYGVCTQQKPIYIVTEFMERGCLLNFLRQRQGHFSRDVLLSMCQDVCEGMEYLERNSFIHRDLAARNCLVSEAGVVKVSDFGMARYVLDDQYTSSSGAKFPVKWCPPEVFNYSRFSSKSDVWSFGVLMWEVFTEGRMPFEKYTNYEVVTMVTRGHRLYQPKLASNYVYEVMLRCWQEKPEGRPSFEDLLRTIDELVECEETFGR
The note with it: at 1 µM.
Regarding `CCS(=O)(=O)c1ccc(OC)c(Nc2ncc(-c3cccc(OC)c3)o2)c1`, the inhibition came to 35.5%.
The value for `Cc1ccc2c(-c3ccnc(Nc4cccc(C(F)(F)F)c4)n3)c(-c3ccccc3)nn2n1` was 38.3%.
The value for `CN(C)C(=O)O[C@H]1CN[C@H](C#Cc2cc3ncnc(Nc4ccc(OCc5cccc(F)c5)c(Cl)c4)c3s2)C1` was 6.52%; that for `COc1cccc(-n2nc(C)c3c(N/N=C(\C)c4ccncc4)ncnc32)c1` was 3.53%.
As to `CCn1c(-c2nonc2N)nc2ccc(F)cc21`, the inhibition worked out at 3.97%.
The value for `Cc1cc(Cl)cc2c1NC(=O)C2=NNc1ccc(S(N)(=O)=O)cc1` was 1.43%.
The value for `CN1CCN(C(=O)c2ccc(NC(=O)Nc3ccc(N(C)c4ccnc(Nc5ccc(CS(C)(=O)=O)cc5)n4)cc3)cc2)CC1` was 37.1%; that for `C[C@@H](Oc1cc(-n2cnc3ccc(OCC4CCN(C)CC4)cc32)sc1C(N)=O)c1ccccc1C(F)(F)F` was -0.1%.
The value for `Cc1nc(-c2ccccc2)n2nc(NCCCN3CCOCC3)ncc12` was 3.32%; that for `CN(C)C(=O)O[C@@H]1CN[C@@H](C#Cc2cc3ncnc(Nc4ccc(OCc5cccc(F)c5)c(Cl)c4)c3s2)C1` was 6.39%.
Regarding `c1ccc(Nc2ncc(-c3ccccc3)o2)cc1`, the inhibition amounted to 8.61%.
The value for `COc1cccc(-n2ncc3c(N/N=C/c4ccc(S(C)(=O)=O)cc4)ncnc32)c1` was 10.4%; that for `OCc1ccc(-c2nc(-c3ccccn3)c(-c3ccc4c(c3)OCO4)[nH]2)cc1` was 11.1%; that for `c1ccc(Cc2nc3ccc(Nc4ncnc5ccccc45)cc3[nH]2)cc1` was 8.08%.
The value for `CC(C)c1ccc2c(c1)NC(=O)/C2=N/Nc1ccc(S(N)(=O)=O)cc1` was 3.98%; that for `NC(=O)c1cccc(Nc2nccc(Nc3cccc(F)c3)n2)c1` was 34.3%; that for `COc1cc2ncn(-c3cc(OCc4ccccc4S(C)(=O)=O)c(C#N)s3)c2cc1OC` was 35.5%.
The value for `COc1cccc(-n2ncc3c(N/N=C/c4ccc(C)cc4)ncnc32)c1` was 5.78%; that for `CN(C)CCCn1c(-c2nonc2N)nc2cnccc21` was 4.06%; that for `O=C1Nc2ccc(-c3cccnc3)cc2C1=Cc1cc(Br)c(O)c(Br)c1` was 8.99%.
Take `N#Cc1c(NC(=O)c2ccccc2F)sc2c1CCCC2`: the inhibition turned out to be 0.35%.
For `CCOc1nccc2c1nc(-c1nonc1N)n2CC`, the inhibition was found to be 5.87%.
The value for `COC(=O)c1cncc(/C=C/c2c(C)cc(O)cc2C)c1` was 20.5%.
The value for `Cc1cc(O)cc(C)c1/C=C/c1cncc(C(=O)N(C)C)c1` was 5.03%.
The value for `NS(=O)(=O)c1ccc(NC=C2C(=O)Nc3ccc4ncsc4c32)cc1` was 22.4%; that for `CN(c1ccc(NC(=O)Nc2ccc(OC(F)(F)F)cc2)cc1)c1ccnc(Nc2cccc(S(N)(=O)=O)c2)n1` was 7.04%.
For `Cc1ccc(Nc2ccnc(Nc3cccc(C(N)=O)c3)n2)cc1O`, the inhibition amounted to 57.1%.
The value for `CC(C)c1ccc(Nc2nccc(-c3cnn4ncccc34)n2)cc1` was 7.14%.
The value for `NS(=O)(=O)c1cccc(Nc2cc(-c3ccc(F)cc3)n[nH]2)c1` was 6.08%; that for `Cc1ccc(NC(=O)CC2CC2)cc1-c1ccc(C(=O)NCC2CC2)cc1` was 8.67%.
The value for `N#Cc1cccc(Nc2nccc(-c3cnn4ncccc34)n2)c1` was 39.3%; that for `NS(=O)(=O)c1ccc(N/N=C2\C(=O)Nc3ccc(Cl)cc32)cc1` was 6.14%.
As to `Nc1ccc(C#Cc2cncnc2Nc2ccc(OCc3cccc(F)c3)c(Cl)c2)cc1`, the inhibition was 3.77%.
The value for `Nc1nccc(-c2c(-c3ccc(F)cc3)nn3cc(C(F)(F)F)ccc23)n1` was 4.1%.
